# Laboratory results from publication PMC7862700, “An all-to-all approach to the identification of sequence-specific readers for epigenetic DNA modifications on cytosine”.
# Tests used:
# Experiment in all cases: DAPPL (digital affinity profiling via proximity ligation, sequencing); 10 mM Tris-HCl pH 7.5, 50 mM NaCl, 1 mM DTT, 4% glycerol, room temperature, 30 min; GST-TFs on glutathione beads, 16-mer random dsDNA library, 0.1% formaldehyde crosslink after washing; high values mean tight binding
# FEV = biological target: T1, FEV (Homo sapiens, UniProt Q99581 1-238); settings: protein: recombinant; tags: N-terminal GST; dsDNA, one strand shown
# T1 sequence: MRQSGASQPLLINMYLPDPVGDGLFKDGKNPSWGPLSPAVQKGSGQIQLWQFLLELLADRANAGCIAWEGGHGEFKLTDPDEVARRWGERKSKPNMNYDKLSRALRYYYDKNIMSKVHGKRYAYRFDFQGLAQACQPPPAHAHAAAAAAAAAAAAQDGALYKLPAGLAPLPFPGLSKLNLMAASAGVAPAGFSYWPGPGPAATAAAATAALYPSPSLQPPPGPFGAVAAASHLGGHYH
# How it was run: (§1)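 Human transcription factors fused to GST were expressed in yeast, captured on glutathione beads, given DNA barcodes and pooled with a GST-only negative control. Pools were incubated with 200 nmole of a 16-mer random double-stranded DNA library in Tris/NaCl/DTT/glycerol buffer at room temperature for 30 min. They were then washed, crosslinked with 0.1% formaldehyde, proximity-ligated (BsaI/T4 ligase, 1 h, 37 °C), PCR-amplified and sequenced on an Illumina NextSeq500. Binding signal is each 6-mer's read frequency for a factor divided by its frequency for the GST control.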
# ETV5 = ETV5 (Homo sapiens, UniProt P41161 1-510); settings: protein: recombinant; tags: N-terminal GST; dsDNA, one strand shown
# How it was run: as §1
# HSF1 = HSF1 (Homo sapiens, UniProt Q00613 1-529); settings: protein: recombinant; tags: N-terminal GST; chain copies: 3; dsDNA, one strand shown
# How it was run: as §1
# SPIC = biological target: T2, SPIC (Homo sapiens, UniProt Q8N5J4 1-248); settings: protein: recombinant; tags: N-terminal GST; dsDNA, one strand shown
# T2 sequence: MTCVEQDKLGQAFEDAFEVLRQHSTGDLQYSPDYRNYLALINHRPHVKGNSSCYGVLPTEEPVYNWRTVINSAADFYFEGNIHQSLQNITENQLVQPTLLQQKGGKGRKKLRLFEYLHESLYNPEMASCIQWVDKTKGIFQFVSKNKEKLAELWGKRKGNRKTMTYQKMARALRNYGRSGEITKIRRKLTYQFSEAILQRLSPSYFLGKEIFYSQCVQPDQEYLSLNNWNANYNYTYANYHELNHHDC
# How it was run: as §1
# ELF4 = ELF4 (Homo sapiens, UniProt Q99607 1-663); settings: protein: recombinant; tags: N-terminal GST; dsDNA, one strand shown
# How it was run: as §1
# ELK4 = biological target: T3, ELK4 (Homo sapiens, UniProt P28324-2 1-405); settings: protein: recombinant; tags: N-terminal GST; dsDNA, one strand shown
# T3 sequence: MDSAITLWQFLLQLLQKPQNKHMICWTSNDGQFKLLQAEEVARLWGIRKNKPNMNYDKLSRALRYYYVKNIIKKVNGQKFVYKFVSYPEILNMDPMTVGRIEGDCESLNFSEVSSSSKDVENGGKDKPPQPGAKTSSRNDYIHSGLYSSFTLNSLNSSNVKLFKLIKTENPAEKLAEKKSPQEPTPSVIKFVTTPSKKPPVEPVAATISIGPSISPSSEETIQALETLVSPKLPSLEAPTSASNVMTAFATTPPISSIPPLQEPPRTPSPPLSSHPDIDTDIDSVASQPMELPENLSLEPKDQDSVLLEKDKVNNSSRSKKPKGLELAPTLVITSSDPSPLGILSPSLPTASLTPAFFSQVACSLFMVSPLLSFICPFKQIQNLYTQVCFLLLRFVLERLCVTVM
# How it was run: as §1
# ETV2 = biological target: T4, ETV2 (Homo sapiens, UniProt O00321 1-342); settings: protein: recombinant; tags: N-terminal GST; dsDNA, one strand shown
# T4 sequence: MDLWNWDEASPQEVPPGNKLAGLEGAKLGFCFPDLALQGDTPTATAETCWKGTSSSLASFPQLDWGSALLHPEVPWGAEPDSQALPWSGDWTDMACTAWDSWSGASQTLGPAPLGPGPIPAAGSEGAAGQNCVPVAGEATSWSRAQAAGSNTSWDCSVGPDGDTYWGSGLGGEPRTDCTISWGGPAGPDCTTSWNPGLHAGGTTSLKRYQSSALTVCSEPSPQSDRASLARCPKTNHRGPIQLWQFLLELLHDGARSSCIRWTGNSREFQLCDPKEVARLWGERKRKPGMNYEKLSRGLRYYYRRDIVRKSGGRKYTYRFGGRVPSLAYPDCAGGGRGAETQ
# How it was run: as §1
# ELF3 = biological target: T5, ELF3 (Homo sapiens, UniProt P78545 1-371); settings: protein: recombinant; tags: N-terminal GST; dsDNA, one strand shown
# T5 sequence: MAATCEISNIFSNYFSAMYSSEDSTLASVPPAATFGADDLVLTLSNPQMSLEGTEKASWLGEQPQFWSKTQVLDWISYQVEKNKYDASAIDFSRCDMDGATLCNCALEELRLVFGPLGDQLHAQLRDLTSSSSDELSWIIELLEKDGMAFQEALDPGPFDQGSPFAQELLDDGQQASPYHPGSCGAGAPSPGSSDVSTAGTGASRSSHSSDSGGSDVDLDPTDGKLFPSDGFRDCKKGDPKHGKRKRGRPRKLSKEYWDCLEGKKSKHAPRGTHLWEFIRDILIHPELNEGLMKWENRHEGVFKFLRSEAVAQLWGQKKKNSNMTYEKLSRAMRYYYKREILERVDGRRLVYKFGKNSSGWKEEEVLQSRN
# How it was run: as §1
# CRX = CRX (Homo sapiens, UniProt O43186 1-299); settings: protein: recombinant; tags: N-terminal GST; dsDNA, one strand shown
# How it was run: as §1
# ETV1 = ETV1 (Homo sapiens, UniProt P50549 1-477); settings: protein: recombinant; tags: N-terminal GST; dsDNA, one strand shown
# How it was run: as §1
# ERF = biological target: T6, ERF (Homo sapiens, UniProt P50548 1-548); settings: protein: recombinant; tags: N-terminal GST; dsDNA, one strand shown
# T6 sequence: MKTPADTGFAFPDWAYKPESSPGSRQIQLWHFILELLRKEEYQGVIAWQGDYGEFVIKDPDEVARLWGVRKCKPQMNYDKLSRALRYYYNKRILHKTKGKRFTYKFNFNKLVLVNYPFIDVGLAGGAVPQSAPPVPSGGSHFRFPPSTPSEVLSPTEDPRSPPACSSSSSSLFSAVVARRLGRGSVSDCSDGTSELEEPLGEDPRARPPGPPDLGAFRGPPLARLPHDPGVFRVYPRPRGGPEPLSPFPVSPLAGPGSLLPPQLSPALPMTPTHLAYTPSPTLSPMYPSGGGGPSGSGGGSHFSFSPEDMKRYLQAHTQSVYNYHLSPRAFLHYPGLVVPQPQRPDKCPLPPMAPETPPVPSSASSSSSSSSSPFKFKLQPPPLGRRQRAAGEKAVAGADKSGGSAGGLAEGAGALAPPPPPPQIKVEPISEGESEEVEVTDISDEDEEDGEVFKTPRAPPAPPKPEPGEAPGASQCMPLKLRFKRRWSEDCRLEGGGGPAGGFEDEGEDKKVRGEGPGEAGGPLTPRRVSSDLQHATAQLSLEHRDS
# How it was run: as §1
# ETV3L = biological target: T7, ETV3L (Homo sapiens, UniProt Q6ZN32 1-361); settings: protein: recombinant; tags: N-terminal GST; dsDNA, one strand shown
# T7 sequence: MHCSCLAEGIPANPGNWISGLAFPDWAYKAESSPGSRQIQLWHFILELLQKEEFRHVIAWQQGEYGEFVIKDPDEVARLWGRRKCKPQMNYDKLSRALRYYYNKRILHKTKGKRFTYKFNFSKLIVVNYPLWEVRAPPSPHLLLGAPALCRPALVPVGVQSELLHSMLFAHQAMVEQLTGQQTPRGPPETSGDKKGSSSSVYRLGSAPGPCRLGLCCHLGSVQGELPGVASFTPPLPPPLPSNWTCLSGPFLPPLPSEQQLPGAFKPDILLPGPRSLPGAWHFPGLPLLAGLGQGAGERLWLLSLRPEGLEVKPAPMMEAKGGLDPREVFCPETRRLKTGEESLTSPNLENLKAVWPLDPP
# How it was run: as §1
# ETS2 = biological target: T8, ETS2 (Homo sapiens, UniProt P15036 1-469); settings: protein: recombinant; tags: N-terminal GST; dsDNA, one strand shown
# T8 sequence: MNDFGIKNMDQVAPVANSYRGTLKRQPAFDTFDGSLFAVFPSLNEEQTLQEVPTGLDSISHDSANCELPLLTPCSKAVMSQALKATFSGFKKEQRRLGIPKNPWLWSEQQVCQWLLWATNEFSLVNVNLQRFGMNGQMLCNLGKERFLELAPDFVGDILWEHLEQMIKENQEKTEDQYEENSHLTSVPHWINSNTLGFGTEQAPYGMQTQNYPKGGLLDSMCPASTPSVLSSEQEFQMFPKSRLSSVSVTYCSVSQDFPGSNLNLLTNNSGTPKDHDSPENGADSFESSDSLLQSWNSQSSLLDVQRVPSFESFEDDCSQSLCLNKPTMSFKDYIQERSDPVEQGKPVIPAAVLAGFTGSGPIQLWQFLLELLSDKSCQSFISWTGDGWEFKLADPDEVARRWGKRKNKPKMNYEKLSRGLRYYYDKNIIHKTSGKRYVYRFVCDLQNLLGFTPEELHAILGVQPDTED
# How it was run: as §1
# SPDEF = biological target: T9, SPDEF (Homo sapiens, UniProt O95238 1-335); settings: protein: recombinant; tags: N-terminal GST; dsDNA, one strand shown
# T9 sequence: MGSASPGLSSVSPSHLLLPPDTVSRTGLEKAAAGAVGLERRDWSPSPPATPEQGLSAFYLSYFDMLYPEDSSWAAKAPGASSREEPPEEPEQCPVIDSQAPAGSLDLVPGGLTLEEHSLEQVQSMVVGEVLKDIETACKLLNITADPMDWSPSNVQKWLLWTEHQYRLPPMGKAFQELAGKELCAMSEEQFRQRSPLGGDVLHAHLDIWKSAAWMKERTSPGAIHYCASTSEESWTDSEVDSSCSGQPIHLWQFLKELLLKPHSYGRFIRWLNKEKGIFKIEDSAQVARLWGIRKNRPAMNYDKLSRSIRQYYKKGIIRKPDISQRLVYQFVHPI
# How it was run: as §1
# ETV7 = biological target: T10, ETV7 (Homo sapiens, UniProt Q9Y603 1-341); settings: protein: recombinant; tags: N-terminal GST; dsDNA, one strand shown
# T10 sequence: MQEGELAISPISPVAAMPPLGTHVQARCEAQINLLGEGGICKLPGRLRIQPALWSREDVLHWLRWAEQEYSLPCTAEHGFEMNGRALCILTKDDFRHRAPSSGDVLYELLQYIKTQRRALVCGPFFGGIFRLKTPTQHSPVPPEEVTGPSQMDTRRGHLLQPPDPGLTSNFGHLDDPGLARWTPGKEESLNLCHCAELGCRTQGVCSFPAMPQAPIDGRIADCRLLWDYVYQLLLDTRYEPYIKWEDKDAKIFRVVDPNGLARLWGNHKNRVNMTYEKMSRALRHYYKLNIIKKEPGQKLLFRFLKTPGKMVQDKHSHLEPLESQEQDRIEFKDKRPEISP
# How it was run: as §1
# ELF5 = biological target: T11, ELF5 (Homo sapiens, UniProt Q9UKW6-2 1-255); settings: protein: recombinant; tags: N-terminal GST; dsDNA, one strand shown
# T11 sequence: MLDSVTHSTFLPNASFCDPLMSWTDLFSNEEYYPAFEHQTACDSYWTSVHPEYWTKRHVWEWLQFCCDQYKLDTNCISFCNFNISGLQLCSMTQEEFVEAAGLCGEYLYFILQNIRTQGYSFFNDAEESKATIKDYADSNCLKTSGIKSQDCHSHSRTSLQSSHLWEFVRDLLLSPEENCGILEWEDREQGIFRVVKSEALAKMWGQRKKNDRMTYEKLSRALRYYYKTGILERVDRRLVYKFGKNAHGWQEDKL
# How it was run: as §1
# ETV3 = biological target: T12, ETV3 (Homo sapiens, UniProt P41162-2 1-143); settings: protein: recombinant; tags: N-terminal GST; dsDNA, one strand shown
# T12 sequence: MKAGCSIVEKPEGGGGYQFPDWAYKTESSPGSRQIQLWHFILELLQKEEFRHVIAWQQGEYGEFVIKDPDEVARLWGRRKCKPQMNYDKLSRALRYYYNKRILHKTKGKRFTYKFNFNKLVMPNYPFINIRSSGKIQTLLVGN
# How it was run: as §1
# ETV6 = ETV6 (Homo sapiens, UniProt P41212 1-452); settings: protein: recombinant; tags: N-terminal GST; dsDNA, one strand shown
# How it was run: as §1
# Chain of CRX (O43186 whole entry): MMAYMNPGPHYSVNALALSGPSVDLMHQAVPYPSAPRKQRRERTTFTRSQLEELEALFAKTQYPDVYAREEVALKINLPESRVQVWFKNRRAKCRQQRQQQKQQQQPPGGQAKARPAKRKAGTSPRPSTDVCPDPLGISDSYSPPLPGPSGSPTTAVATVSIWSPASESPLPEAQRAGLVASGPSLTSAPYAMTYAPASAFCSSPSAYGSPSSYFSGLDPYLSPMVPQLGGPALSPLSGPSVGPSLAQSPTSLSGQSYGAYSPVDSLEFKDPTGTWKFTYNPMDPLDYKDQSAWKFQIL
# Chain of ETV5 (P41161 whole entry): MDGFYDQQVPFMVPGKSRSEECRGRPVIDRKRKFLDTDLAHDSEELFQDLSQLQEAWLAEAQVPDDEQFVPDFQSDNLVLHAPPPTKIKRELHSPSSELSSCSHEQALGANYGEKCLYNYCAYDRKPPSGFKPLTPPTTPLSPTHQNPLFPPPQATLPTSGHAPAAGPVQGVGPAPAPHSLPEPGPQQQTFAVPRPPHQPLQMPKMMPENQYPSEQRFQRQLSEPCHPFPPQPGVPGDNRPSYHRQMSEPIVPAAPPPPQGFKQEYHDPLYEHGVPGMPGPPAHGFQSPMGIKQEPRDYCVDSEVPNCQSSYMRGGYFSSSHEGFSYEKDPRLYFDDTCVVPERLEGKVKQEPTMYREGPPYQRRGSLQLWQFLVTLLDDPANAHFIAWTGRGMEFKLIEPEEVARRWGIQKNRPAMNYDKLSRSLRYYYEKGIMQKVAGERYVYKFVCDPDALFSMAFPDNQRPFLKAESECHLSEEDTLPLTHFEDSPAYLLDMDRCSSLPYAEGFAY
# Chain of ETV1 (P50549 whole entry): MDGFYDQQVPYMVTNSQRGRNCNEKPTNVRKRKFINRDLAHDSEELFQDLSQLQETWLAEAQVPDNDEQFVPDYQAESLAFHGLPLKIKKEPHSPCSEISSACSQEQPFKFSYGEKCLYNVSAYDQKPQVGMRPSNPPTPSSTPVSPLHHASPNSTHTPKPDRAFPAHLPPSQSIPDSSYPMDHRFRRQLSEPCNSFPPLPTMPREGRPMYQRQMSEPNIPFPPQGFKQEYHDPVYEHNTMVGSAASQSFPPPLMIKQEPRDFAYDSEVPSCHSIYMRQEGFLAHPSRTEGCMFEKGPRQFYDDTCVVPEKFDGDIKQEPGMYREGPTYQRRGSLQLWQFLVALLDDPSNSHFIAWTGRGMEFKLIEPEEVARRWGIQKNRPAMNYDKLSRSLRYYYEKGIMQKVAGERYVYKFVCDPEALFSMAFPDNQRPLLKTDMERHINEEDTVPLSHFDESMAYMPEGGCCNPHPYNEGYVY
# Chain of ETV6 (P41212 whole entry): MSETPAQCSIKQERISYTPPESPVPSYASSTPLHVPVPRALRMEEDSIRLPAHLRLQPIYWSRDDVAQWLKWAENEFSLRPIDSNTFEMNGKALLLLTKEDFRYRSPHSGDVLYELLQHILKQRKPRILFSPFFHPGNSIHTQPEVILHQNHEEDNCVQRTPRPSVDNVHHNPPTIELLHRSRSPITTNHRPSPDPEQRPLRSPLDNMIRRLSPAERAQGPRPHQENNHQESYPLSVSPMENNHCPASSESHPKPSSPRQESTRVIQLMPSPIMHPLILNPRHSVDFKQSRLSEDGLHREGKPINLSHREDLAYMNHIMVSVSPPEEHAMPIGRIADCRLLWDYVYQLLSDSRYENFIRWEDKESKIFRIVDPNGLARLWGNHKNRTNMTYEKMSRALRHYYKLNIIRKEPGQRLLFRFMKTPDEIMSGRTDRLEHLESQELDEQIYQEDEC
# Chain of HSF1 (Q00613 whole entry): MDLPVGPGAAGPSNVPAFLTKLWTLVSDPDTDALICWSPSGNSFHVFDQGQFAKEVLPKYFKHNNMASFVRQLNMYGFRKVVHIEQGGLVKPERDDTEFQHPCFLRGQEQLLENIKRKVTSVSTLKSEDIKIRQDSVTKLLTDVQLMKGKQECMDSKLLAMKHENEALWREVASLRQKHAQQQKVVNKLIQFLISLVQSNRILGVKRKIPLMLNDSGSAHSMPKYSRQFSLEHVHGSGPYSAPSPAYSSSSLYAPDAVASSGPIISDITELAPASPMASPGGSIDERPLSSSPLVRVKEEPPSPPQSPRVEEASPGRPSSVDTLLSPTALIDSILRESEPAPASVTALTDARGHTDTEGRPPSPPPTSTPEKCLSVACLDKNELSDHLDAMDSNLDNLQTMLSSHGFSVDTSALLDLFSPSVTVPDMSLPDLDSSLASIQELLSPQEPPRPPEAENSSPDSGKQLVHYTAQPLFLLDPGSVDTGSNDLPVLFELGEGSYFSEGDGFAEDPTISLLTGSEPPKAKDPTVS
# Chain of ELF4 (Q99607 whole entry): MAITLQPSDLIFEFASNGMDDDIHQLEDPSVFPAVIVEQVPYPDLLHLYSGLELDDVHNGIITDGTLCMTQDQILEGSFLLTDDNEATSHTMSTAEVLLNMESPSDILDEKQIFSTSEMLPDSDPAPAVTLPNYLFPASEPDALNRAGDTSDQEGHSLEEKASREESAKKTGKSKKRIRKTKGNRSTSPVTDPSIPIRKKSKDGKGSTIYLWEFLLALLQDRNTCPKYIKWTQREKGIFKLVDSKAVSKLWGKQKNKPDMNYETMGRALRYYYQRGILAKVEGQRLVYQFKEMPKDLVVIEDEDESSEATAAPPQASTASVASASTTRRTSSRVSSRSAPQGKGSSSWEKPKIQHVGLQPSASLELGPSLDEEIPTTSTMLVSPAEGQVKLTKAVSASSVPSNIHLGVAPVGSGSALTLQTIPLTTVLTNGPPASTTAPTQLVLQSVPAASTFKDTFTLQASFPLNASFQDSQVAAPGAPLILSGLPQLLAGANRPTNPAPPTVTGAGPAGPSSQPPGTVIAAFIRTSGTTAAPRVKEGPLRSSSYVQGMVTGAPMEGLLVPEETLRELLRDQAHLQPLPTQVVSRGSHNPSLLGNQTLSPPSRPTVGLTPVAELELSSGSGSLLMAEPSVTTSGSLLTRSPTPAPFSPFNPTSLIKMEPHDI
sequence,measurement,setting,value
CTACCT,binding signal,FEV,"1.3 fold enrichment (6-mer frequency, TF over GST control)"
same,binding signal,ETV5,"1.36 fold enrichment (6-mer frequency, TF over GST control)"
same,binding signal,HSF1,"1.15 fold enrichment (6-mer frequency, TF over GST control)"
same,binding signal,SPIC,"1.38 fold enrichment (6-mer frequency, TF over GST control)"
same,binding signal,ELF4,"1.46 fold enrichment (6-mer frequency, TF over GST control)"
same,binding signal,ELK4,"1.36 fold enrichment (6-mer frequency, TF over GST control)"
same,binding signal,ETV2,"1.54 fold enrichment (6-mer frequency, TF over GST control)"
same,binding signal,ELF3,"1.18 fold enrichment (6-mer frequency, TF over GST control)"
same,binding signal,CRX,"1.23 fold enrichment (6-mer frequency, TF over GST control)"
same,binding signal,ETV1,"1.54 fold enrichment (6-mer frequency, TF over GST control)"
same,binding signal,ERF,"1.74 fold enrichment (6-mer frequency, TF over GST control)"
same,binding signal,ETV3L,"1.53 fold enrichment (6-mer frequency, TF over GST control)"
same,binding signal,ETS2,"1.45 fold enrichment (6-mer frequency, TF over GST control)"
same,binding signal,SPDEF,"1.45 fold enrichment (6-mer frequency, TF over GST control)"
same,binding signal,ETV7,"1.22 fold enrichment (6-mer frequency, TF over GST control)"
same,binding signal,ELF5,"1.59 fold enrichment (6-mer frequency, TF over GST control)"
same,binding signal,ETV3,"1.44 fold enrichment (6-mer frequency, TF over GST control)"
same,binding signal,ETV6,"1.51 fold enrichment (6-mer frequency, TF over GST control)"
